Among all 44,000 compounds or so, about 370 (0.84%) were called active. The rule behind the calls is not given here. The entries come from a sample that favours actives as a whole.
Assay: compounds raising algal triacylglycerol storage – qHTS, Chlamydomonas reinhardtii, primary screen (AID 1159537);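 note: hits raise Nile Red signal meaning more stored TAG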
Details: Chlamydomonas reinhardtii TAG, Nile Red fluorescence, 72 h; screened at 10 µM (by protocol)

Row | SMILES | outcome
1 | Clc1ccc(OCc2nc(-c3cccnc3)no2)c(Cl)c1 | inactive
2 | CCOc1ccc(N2C(=O)CC(SCC(=O)Nc3ccc(F)cc3)C2=O)cc1 (stereo not given) | inactive
3 | COCCN1C(=O)C(O)=C(C(=O)c2ccc(C)o2)C1c1cccc(Cl)c1 (stereo not given) | inactive
4 | O=C(NCCc1ccc(F)cc1)C1CC(=O)N(c2ccccc2)C1 (stereo not given) | inactive
5 | CCOc1ccc(NC(=O)C(=O)NCCc2ccc(Cl)cc2)cc1 | inactive
6 | CCOc1ccc(CN2CCCN(C)CC2)cc1 | inactive
7 | COc1cccc(NC(=O)CN2CCN(c3nc4ccc([N+](=O)[O-])cc4s3)CC2)c1 | inactive
8 | CS(=O)(=O)N1CCN(c2ccc(C(=O)NC3C4CC5CC(C4)CC3C5)cc2[N+](=O)[O-])CC1 (stereo not given) | inactive
9 | COc1ccc(-c2cn3c4ccccc4n(CCN4CCOCC4)c3n2)cc1 | inactive
10 | Cc1cc(OCCN2CCN(C)CC2)ccc1C(C)C | active
11 | COc1ccc(N(CC(=O)N(C)Cc2ccccc2)S(C)(=O)=O)cc1OC | inactive
12 | COc1cccc(CN2CCN(C/C=C/c3ccccc3)CC2)c1OC | inactive
13 | O=C(Cc1ccc(Cl)cc1)N1CCN(c2ccc(Cl)cc2[N+](=O)[O-])CC1 | inactive
14 | COc1ccc(Cl)cc1NC(=O)CSc1nc2ncccc2[nH]1 | inactive
15 | COc1ccc(-c2cc(C(=O)Nc3cccnc3)c3ccccc3n2)cc1 | inactive
16 | O=C(O)c1sc2ccccc2c1Cl | inactive
17 | O=C(Nc1cccc(F)c1)N1CCN(c2ccccc2F)CC1 | inactive
18 | Cc1cc(OCCN2CCOCC2)nc(NCc2ccccc2)n1 | inactive
19 | CC(C)(C)C1CCC(NCc2ccncc2)CC1 (stereo not given) | active
20 | O=C(Nc1ccc(C(=O)N2CCOCC2)cc1)C1COc2ccccc2O1 (stereo not given) | inactive

Row | SMILES | outcome
21 | Cc1cc(=O)[nH]c(SCc2ccc(Cl)cc2)n1 | inactive
22 | Cc1ccc(NS(=O)(=O)c2ccc(C(C)(C)C)cc2)cn1 | inactive
23 | CCc1ccc(OCCN2CCCC(C)C2)cc1 (stereo not given) | inactive
24 | O=[N+]([O-])c1ccc(S(=O)(=O)Nc2cc(Cl)ccc2O)cc1 | inactive
25 | O=C1NCCCc2nc(N3CCOCC3)sc21 | inactive
26 | O=S(=O)(NCCN1CCOCC1)c1ccc(I)cc1 | inactive
27 | O=C(Nc1cccnc1)c1cccc(C(=O)Nc2cccnc2)c1 | inactive
28 | Nc1cc(-c2ccccc2)nn1-c1ccccc1 | inactive
29 | CCc1ccc(OCC(=O)Nc2ccc(F)cc2)cc1 | inactive
30 | CC(=O)N(c1ccccc1)C1CC(C)Nc2ccccc21 (stereo not given) | inactive
31 | O=C(NC12CC3CC(CC(C3)C1)C2)c1ccccc1C(=O)NC12CC3CC(CC(C3)C1)C2 | inactive
32 | c1ccc(CCc2nc(-c3ccncc3)no2)cc1 | active
33 | CS(=O)(=O)N(Cc1ccc(C(=O)Nc2cccnc2)cc1)c1ccccc1 | inactive
34 | O=C(Nc1ccc([N+](=O)[O-])cc1Br)c1ccncc1 | inactive
35 | O=C(COc1ccc(Br)cc1)Nc1ccc(N2CCOCC2)cc1 | inactive
36 | CC(=O)N1CCN(Cc2c(Cl)cccc2Cl)CC1 | inactive
37 | Cc1cc(N/C=C/C(=O)c2cccs2)no1 | inactive
38 | NC(=O)c1cc(NC(=O)CCC(=O)O)ccc1N1CCOCC1 | inactive
39 | Clc1ccc(OCCN2CCCCCC2)cc1 | inactive
40 | Clc1ccc(OCCOCCN2CCCC2)c(Br)c1 | active

Row | SMILES | outcome
41 | COc1cc(C(=O)Nc2sc3c(c2C(N)=O)CCC3)cc(OC)c1OC | inactive
42 | OCCN1CCN(C2CCN(Cc3ccc(Cl)cc3)CC2)CC1 | inactive
43 | O=C(c1ccc(C#CC2(O)CCCCC2)cc1)N1CCN(c2ccccc2Cl)CC1 | inactive
44 | O=C(NCC1CCNCC1)C(=O)NC1CCCCC1 | inactive
45 | CC(=O)c1nc2ccccc2n1Cc1ccccc1 | inactive
46 | CCOc1ccc(C(=O)NCCc2ccc(F)cc2)cc1 | inactive
47 | Cc1ccc(SCC(=O)Nc2ccc3c(c2)OCCO3)cc1 | inactive
48 | CS(=O)(=O)N(CC(=O)N1CCCC1)c1ccc(I)cc1 | inactive
49 | O=C1CC(NCCc2ccccc2)C(=O)N1c1ccc(F)cc1 (stereo not given) | inactive
50 | Cc1ccc(C(C)C)c(OCC(O)CN2CCCC(C)C2)c1 (stereo not given) | inactive
51 | CNC(=O)CN(c1ccc(F)cc1)S(C)(=O)=O | inactive
52 | CCc1cccc(C)c1NC(=O)c1cc(OC)cc(OC)c1 | inactive
53 | COc1ccc(N(CC(=O)Nc2ccc(C)cc2)S(C)(=O)=O)c(OC)c1 | inactive
54 | O=C(Nc1cccc(Cl)c1Cl)c1ccc(I)o1 | inactive
55 | COc1ccccc1N1CCN(S(=O)(=O)c2cccc3cccnc23)CC1 | inactive
56 | Cn1c(SCC(=O)Nc2cccc([N+](=O)[O-])c2)nc2ccccc21 | inactive
57 | CC(C(=O)NCc1ccncc1)N(c1ccccc1)S(C)(=O)=O (stereo not given) | inactive
58 | O=C(c1ccc([N+](=O)[O-])cc1)N1CCN(C2CCCC2)CC1 | inactive
59 | COc1ccc(C(=O)NCCCN2CCOCC2)cc1Br | inactive
60 | O=C(COc1ccc(F)cc1)NCc1ccco1 | inactive
